Assay in all cases: DAPPL (digital affinity profiling via proximity ligation, sequencing); 10 mM Tris-HCl pH 7.5, 50 mM NaCl, 1 mM DTT, 4% glycerol, room temperature, 30 min; GST-TFs on glutathione beads, 16-mer random dsDNA library, 0.1% formaldehyde crosslink after washing; high values mean tight binding
One experiment addresses T1, FEV (Homo sapiens, UniProt Q99581 1-238).
T1 sequence: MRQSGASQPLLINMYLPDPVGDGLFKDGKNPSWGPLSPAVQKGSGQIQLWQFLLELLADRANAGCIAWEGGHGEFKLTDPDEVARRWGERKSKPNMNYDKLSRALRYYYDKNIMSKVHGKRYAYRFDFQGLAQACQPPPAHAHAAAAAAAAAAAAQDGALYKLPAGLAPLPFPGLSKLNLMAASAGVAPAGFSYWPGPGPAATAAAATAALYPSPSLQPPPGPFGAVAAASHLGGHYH
The settings on record: protein: recombinant; tags: N-terminal GST; dsDNA, one strand shown. The procedure, abridged: (§1)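 Binding signal is each hexamer's read frequency for a factor divided by its frequency in the tag-only sample. The factors were GST-fused human transcription factors from yeast, captured on glutathione beads, DNA-barcoded and pooled with that sample. Pools were incubated with 200 nmole of a random double-stranded 16-mer DNA library in Tris/NaCl/DTT/glycerol buffer at room temperature for 30 min, then washed, crosslinked with 0.1% formaldehyde, proximity-ligated with BsaI/T4 ligase (1 h, 37 °C), PCR-amplified and sequenced on an Illumina NextSeq500.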

A further experiment concerns the target ETV5 (Homo sapiens, UniProt P41161 1-510). The settings on record: protein: recombinant; tags: N-terminal GST; dsDNA, one strand shown. In a few lines: as §1
The target of the next experiment is HSF1 (Homo sapiens, UniProt Q00613 1-529). Particulars: protein: recombinant; tags: N-terminal GST; chain copies: 3; dsDNA, one strand shown. In a few lines: as §1
Chain of HSF1 (Q00613 whole entry): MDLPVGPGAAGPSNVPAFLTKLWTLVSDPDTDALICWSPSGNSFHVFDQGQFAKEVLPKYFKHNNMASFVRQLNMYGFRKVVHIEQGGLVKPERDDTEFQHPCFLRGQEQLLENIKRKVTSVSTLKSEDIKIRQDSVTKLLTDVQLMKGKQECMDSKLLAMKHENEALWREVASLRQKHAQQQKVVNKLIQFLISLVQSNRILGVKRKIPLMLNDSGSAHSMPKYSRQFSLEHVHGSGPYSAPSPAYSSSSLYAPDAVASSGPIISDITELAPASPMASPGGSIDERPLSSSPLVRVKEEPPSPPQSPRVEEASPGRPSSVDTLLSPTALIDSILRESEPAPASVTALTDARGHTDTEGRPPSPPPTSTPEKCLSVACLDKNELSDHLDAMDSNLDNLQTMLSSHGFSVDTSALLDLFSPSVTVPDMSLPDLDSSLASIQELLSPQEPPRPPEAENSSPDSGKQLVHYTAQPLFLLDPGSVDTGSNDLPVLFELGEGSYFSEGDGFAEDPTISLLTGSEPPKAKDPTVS
The next experiment concerns the target T2, SPIC (Homo sapiens, UniProt Q8N5J4 1-248).
T2 sequence: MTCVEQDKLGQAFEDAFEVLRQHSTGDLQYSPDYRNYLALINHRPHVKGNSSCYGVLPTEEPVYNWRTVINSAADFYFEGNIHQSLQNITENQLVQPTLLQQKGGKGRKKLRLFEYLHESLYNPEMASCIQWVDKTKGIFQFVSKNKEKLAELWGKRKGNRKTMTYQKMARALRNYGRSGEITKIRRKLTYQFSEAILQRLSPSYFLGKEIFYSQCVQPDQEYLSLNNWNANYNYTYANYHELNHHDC
Particulars: protein: recombinant; tags: N-terminal GST; dsDNA, one strand shown. The procedure, abridged: as §1

For another experiment, the target named is ELF4 (Homo sapiens, UniProt Q99607 1-663). The settings on record: protein: recombinant; tags: N-terminal GST; dsDNA, one strand shown. The procedure, abridged: as §1
Chain of ELF4 (Q99607 whole entry): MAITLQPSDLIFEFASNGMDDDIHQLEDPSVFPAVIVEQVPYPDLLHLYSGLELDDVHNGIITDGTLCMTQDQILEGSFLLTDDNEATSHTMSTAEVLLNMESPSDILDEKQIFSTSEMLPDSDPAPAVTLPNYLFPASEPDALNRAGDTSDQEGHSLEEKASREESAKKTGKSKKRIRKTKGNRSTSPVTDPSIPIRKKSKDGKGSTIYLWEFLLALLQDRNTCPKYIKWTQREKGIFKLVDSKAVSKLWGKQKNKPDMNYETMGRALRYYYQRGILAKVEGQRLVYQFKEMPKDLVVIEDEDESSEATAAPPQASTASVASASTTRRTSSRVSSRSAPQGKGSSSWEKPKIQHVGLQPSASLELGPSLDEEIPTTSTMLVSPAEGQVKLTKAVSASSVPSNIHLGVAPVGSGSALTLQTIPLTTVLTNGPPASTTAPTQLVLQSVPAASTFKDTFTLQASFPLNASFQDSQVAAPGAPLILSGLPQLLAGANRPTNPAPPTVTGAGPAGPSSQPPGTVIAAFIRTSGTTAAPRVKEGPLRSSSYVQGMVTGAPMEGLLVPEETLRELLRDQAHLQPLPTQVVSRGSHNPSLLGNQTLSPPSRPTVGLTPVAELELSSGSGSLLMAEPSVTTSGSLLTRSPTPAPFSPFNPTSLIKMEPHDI
The next experiment has as its target T3, ELK4 (Homo sapiens, UniProt P28324-2 1-405).
T3 sequence: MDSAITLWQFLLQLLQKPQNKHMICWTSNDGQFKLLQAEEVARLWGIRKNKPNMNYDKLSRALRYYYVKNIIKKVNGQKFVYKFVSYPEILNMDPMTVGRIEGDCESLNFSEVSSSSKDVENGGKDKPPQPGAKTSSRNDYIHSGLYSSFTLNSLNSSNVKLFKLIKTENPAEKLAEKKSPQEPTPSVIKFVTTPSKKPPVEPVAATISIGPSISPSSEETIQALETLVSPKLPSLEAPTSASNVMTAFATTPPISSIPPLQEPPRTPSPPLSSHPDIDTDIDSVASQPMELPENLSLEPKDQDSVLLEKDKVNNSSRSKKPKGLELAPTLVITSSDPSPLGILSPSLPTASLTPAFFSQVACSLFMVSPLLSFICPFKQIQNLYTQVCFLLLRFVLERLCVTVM
The settings on record: protein: recombinant; tags: N-terminal GST; dsDNA, one strand shown. In a few lines:
as §1

In the next experiment the target is T4, ETV2 (Homo sapiens, UniProt O00321 1-342).
T4 sequence: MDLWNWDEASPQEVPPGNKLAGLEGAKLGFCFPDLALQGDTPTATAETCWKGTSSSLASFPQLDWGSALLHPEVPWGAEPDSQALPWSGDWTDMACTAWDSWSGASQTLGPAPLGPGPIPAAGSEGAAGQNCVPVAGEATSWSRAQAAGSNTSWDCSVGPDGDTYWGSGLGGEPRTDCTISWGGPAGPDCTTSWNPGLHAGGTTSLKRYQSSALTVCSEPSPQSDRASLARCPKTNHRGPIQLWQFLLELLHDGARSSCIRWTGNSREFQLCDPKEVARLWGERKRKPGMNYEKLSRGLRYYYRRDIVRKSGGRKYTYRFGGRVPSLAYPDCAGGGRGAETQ
Particulars: protein: recombinant; tags: N-terminal GST; dsDNA, one strand shown. The procedure, abridged: as §1

In another experiment the target is T5, ELF3 (Homo sapiens, UniProt P78545 1-371).
T5 sequence: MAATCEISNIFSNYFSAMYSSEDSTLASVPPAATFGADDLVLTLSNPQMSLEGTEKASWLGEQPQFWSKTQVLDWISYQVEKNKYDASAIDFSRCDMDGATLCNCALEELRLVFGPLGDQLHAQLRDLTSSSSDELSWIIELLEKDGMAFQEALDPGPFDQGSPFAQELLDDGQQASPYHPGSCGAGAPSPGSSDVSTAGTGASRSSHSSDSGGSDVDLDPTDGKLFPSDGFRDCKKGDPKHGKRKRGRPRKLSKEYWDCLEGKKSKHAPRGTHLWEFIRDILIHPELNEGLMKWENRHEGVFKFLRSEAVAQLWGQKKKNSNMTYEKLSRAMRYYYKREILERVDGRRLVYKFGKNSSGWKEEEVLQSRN
The settings on record: protein: recombinant; tags: N-terminal GST; dsDNA, one strand shown. In a few lines: as §1

The next experiment addresses CRX (Homo sapiens, UniProt O43186 1-299). Particulars: protein: recombinant; tags: N-terminal GST; dsDNA, one strand shown. The procedure, abridged:
as §1

The next experiment has as its target ETV1 (Homo sapiens, UniProt P50549 1-477). Particulars: protein: recombinant; tags: N-terminal GST; dsDNA, one strand shown. In a few lines:
as §1

A further experiment has as its target T6, ERF (Homo sapiens, UniProt P50548 1-548).
T6 sequence: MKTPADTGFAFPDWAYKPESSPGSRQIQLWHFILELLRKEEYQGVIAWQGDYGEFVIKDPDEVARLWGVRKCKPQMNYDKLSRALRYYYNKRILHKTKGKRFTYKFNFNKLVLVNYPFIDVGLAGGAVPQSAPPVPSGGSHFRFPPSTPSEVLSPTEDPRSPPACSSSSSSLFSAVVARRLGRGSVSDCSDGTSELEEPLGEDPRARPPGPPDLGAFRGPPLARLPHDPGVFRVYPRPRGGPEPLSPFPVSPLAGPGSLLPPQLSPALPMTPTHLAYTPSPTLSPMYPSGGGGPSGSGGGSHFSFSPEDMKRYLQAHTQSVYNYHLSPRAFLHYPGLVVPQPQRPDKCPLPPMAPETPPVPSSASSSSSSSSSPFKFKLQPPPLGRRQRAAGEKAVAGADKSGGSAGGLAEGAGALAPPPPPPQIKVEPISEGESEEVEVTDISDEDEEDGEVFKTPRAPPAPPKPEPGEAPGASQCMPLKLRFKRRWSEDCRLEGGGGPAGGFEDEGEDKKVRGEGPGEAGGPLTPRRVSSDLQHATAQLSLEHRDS
Particulars: protein: recombinant; tags: N-terminal GST; dsDNA, one strand shown. The procedure, abridged: as §1

Another experiment concerns the target T7, ETV3L (Homo sapiens, UniProt Q6ZN32 1-361).
T7 sequence: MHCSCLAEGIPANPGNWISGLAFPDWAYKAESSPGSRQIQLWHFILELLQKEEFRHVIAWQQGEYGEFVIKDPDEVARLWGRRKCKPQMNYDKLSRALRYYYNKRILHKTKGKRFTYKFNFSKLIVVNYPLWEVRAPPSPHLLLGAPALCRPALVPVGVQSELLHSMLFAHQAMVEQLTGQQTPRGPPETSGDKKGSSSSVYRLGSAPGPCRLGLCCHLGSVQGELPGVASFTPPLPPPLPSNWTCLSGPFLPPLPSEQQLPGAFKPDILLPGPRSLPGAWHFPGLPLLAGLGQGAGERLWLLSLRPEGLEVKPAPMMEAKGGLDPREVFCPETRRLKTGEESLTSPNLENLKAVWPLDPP
The settings on record: protein: recombinant; tags: N-terminal GST; dsDNA, one strand shown. In a few lines:
as §1

For another experiment, the target named is T8, ETS2 (Homo sapiens, UniProt P15036 1-469).
T8 sequence: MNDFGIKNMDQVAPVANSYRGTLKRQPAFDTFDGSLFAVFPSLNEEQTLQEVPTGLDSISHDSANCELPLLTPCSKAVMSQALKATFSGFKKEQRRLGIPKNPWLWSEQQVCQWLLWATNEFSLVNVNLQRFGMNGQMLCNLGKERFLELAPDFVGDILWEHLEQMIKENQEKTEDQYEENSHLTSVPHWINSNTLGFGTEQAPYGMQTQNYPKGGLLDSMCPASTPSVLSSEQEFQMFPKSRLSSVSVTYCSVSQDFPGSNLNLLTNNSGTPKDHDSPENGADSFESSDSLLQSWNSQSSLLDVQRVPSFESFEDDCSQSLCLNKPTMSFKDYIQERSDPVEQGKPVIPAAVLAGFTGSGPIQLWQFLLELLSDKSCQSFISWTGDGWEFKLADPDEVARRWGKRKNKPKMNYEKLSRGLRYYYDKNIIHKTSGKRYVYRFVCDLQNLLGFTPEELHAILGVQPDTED
Particulars: protein: recombinant; tags: N-terminal GST; dsDNA, one strand shown. The procedure, abridged:
as §1

The next experiment deals with T9, SPDEF (Homo sapiens, UniProt O95238 1-335).
T9 sequence: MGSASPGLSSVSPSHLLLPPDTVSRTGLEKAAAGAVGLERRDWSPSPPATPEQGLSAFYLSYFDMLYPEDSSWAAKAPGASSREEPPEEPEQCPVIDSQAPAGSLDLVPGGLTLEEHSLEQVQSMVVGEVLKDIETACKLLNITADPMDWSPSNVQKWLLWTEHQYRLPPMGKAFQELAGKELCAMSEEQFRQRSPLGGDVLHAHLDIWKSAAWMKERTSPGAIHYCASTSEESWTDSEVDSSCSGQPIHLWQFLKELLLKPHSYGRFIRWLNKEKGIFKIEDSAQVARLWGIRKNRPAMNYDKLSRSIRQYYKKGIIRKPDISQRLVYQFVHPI
Particulars: protein: recombinant; tags: N-terminal GST; dsDNA, one strand shown. The procedure, abridged: as §1

In the next experiment the target is T10, ETV7 (Homo sapiens, UniProt Q9Y603 1-341).
T10 sequence: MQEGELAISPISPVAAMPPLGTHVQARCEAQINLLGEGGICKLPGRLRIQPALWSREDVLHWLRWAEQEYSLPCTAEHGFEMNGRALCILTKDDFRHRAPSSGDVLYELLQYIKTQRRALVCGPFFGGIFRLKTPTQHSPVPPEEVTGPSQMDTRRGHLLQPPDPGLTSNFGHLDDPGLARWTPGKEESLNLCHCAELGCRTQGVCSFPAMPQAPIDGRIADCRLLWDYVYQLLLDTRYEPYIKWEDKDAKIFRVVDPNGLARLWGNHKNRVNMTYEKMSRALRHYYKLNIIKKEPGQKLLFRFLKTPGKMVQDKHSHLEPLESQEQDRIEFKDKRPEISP
The settings on record: protein: recombinant; tags: N-terminal GST; dsDNA, one strand shown. In a few lines: as §1

In a further experiment the target is T11, ELF5 (Homo sapiens, UniProt Q9UKW6-2 1-255).
T11 sequence: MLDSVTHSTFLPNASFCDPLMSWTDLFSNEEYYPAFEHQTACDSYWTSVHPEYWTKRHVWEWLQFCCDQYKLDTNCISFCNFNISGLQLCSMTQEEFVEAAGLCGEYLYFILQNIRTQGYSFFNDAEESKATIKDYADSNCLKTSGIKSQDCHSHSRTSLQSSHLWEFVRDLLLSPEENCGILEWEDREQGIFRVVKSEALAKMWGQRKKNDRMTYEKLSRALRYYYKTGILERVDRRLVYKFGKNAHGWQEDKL
Particulars: protein: recombinant; tags: N-terminal GST; dsDNA, one strand shown. In a few lines: as §1

Another experiment has as its target T12, ETV3 (Homo sapiens, UniProt P41162-2 1-143).
T12 sequence: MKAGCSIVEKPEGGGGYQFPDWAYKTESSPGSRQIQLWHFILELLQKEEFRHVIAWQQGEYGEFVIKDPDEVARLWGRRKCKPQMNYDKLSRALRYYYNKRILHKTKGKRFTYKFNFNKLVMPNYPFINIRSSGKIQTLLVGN
The settings on record: protein: recombinant; tags: N-terminal GST; dsDNA, one strand shown. The procedure, abridged: as §1

The target in another experiment is ETV6 (Homo sapiens, UniProt P41212 1-452). Particulars: protein: recombinant; tags: N-terminal GST; dsDNA, one strand shown. The procedure, abridged:
as §1

Chain of ETV5 (P41161 whole entry): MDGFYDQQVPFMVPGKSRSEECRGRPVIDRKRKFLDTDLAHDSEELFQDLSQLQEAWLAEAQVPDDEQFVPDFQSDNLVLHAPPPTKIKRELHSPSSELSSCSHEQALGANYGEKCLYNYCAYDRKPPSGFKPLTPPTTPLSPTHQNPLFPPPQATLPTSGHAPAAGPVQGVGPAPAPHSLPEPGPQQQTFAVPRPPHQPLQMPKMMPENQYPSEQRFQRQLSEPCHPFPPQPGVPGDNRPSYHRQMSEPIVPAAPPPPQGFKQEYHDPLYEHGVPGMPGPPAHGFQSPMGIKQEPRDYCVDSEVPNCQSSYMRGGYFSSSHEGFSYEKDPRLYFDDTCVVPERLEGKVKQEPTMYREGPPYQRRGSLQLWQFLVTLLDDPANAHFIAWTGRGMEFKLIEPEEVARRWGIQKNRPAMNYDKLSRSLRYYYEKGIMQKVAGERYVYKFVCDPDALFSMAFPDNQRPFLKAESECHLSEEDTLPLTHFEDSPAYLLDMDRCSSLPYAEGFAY
Chain of CRX (O43186 whole entry): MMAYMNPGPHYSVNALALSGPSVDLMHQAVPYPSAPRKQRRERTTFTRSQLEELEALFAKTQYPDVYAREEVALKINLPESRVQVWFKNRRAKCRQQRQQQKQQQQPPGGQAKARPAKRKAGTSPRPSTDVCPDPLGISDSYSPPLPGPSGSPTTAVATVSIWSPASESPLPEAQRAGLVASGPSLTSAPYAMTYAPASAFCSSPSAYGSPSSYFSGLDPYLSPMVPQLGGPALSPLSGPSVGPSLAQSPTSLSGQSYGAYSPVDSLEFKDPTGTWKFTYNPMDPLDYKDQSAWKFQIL
Chain of ETV6 (P41212 whole entry): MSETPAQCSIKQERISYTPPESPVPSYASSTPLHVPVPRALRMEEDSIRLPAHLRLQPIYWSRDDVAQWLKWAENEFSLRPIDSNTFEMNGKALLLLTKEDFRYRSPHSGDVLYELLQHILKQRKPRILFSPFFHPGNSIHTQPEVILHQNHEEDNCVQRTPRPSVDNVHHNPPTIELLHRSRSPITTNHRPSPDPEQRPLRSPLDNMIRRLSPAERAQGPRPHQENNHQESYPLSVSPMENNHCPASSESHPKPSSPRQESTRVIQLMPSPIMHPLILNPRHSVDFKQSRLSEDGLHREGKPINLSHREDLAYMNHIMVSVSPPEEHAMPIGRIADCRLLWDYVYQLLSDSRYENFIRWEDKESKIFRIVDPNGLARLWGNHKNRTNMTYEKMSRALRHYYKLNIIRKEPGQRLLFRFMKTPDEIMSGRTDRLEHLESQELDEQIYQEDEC
Chain of ETV1 (P50549 whole entry): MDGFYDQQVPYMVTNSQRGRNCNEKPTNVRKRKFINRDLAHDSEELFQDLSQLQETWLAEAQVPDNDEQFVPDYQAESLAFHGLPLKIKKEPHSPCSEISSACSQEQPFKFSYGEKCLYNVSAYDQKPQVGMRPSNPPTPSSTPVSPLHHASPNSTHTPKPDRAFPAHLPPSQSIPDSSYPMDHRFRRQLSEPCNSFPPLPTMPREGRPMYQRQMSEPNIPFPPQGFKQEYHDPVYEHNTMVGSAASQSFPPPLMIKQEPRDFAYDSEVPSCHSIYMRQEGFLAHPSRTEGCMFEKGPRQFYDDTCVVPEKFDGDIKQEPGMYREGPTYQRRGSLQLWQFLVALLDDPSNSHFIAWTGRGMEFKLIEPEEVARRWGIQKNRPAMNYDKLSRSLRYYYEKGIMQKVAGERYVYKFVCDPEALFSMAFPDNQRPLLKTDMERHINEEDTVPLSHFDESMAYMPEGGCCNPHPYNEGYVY

Take CACGTA: the binding signal was 1.1 fold enrichment (6-mer frequency, TF over GST control) with FEV; 1.13 fold enrichment (6-mer frequency, TF over GST control) with ETV5; 1.05 fold enrichment (6-mer frequency, TF over GST control) with HSF1; 1.22 fold enrichment (6-mer frequency, TF over GST control) with SPIC; 1.2 fold enrichment (6-mer frequency, TF over GST control) with ELF4; 1.23 fold enrichment (6-mer frequency, TF over GST control) in the experiment with ELK4. For the same sequence, the binding signal with ETV2 is 1.09 fold enrichment (6-mer frequency, TF over GST control); with ELF3, 1.18 fold enrichment (6-mer frequency, TF over GST control); with CRX, 1.06 fold enrichment (6-mer frequency, TF over GST control); in the experiment with ETV1, 1.14 fold enrichment (6-mer frequency, TF over GST control); in the experiment with ERF, 1.19 fold enrichment (6-mer frequency, TF over GST control); with ETV3L it was 1.17 fold enrichment (6-mer frequency, TF over GST control). The binding signal with ETS2 was 1.14 fold enrichment (6-mer frequency, TF over GST control); with SPDEF, 1.15 fold enrichment (6-mer frequency, TF over GST control); with ETV7, 1.18 fold enrichment (6-mer frequency, TF over GST control); in the experiment with ELF5, 1.15 fold enrichment (6-mer frequency, TF over GST control); with ETV3, 1.16 fold enrichment (6-mer frequency, TF over GST control); with ETV6, 1.11 fold enrichment (6-mer frequency, TF over GST control).

Source of the values: paper PMC7862700, “An all-to-all approach to the identification of sequence-specific readers for epigenetic DNA modifications on cytosine”.
